Five sequences from paper PMC7862700, “An all-to-all approach to the identification of sequence-specific readers for epigenetic DNA modifications on cytosine” can be followed below.

Common to all, as to assay: DAPPL (digital affinity profiling via proximity ligation, sequencing); 10 mM Tris-HCl pH 7.5, 50 mM NaCl, 1 mM DTT, 4% glycerol, room temperature, 30 min; GST-TFs on glutathione beads, 16-mer random dsDNA library, 0.1% formaldehyde crosslink after washing; high values mean tight binding
Test [1] has as its target HSF1 (Homo sapiens, UniProt Q00613 1-529). To be noted: protein: recombinant; tags: N-terminal GST; chain copies: 3; dsDNA, one strand shown. An outline of the steps: (§1)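 Human transcription factors carrying a GST fusion were produced in yeast, bound to glutathione beads, tagged with DNA barcodes and pooled together with a tag-only sample. Each pool was held with 200 nmole of a random double-stranded 16-mer DNA library in Tris/NaCl/DTT/glycerol buffer for 30 min at room temperature, then washed, crosslinked in 0.1% formaldehyde, proximity-ligated with BsaI/T4 ligase (1 h, 37 °C), PCR-amplified and sequenced on an Illumina NextSeq500. Binding signal is the read frequency of each hexamer for a given factor divided by its frequency in the tag-only sample.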

In test [2] the target is ELF4 (Homo sapiens, UniProt Q99607 1-663). The note with it: protein: recombinant; tags: N-terminal GST; dsDNA, one strand shown. The gist of the method:
as §1

The target of test [3] is T1, ELK4 (Homo sapiens, UniProt P28324-2 1-405).
T1 sequence: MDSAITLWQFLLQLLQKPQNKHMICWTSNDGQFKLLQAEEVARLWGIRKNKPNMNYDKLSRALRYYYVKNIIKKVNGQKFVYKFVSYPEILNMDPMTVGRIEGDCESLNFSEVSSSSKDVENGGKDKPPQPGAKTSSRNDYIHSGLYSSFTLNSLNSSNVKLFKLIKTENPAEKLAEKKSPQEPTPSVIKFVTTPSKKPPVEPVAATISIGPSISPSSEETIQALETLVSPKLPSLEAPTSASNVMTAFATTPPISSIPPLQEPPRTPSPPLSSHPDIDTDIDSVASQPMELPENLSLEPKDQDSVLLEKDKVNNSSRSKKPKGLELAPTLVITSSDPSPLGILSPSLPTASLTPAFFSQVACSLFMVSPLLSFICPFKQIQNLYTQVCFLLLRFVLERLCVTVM
To be noted: protein: recombinant; tags: N-terminal GST; dsDNA, one strand shown. The gist of the method: as §1

The target of test [4] is T2, ETV7 (Homo sapiens, UniProt Q9Y603 1-341).
T2 sequence: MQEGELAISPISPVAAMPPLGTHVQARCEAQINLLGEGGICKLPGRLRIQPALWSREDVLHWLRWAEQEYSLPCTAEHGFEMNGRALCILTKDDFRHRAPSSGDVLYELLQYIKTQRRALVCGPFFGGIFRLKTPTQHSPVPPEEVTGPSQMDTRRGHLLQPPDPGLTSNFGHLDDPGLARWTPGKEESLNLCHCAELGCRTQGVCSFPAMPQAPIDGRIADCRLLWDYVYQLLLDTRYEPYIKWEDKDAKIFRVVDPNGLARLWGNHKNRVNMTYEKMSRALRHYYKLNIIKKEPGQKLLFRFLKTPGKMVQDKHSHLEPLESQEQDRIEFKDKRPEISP
The note with it: protein: recombinant; tags: N-terminal GST; dsDNA, one strand shown. An outline of the steps: as §1

In test [5] the target is T3, ETV2 (Homo sapiens, UniProt O00321 1-342).
T3 sequence: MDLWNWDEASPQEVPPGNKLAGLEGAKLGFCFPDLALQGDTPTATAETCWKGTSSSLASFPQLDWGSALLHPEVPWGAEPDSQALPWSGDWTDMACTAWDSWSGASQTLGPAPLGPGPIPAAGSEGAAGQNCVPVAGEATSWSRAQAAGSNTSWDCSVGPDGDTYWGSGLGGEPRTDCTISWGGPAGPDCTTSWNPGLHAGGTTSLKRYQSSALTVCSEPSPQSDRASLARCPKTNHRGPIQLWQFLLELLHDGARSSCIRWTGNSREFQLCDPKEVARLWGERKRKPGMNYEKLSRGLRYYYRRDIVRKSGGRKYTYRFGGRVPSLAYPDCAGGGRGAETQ
The note with it: protein: recombinant; tags: N-terminal GST; dsDNA, one strand shown. An outline of the steps:
as §1

Test [6] has as its target T4, SPIC (Homo sapiens, UniProt Q8N5J4 1-248).
T4 sequence: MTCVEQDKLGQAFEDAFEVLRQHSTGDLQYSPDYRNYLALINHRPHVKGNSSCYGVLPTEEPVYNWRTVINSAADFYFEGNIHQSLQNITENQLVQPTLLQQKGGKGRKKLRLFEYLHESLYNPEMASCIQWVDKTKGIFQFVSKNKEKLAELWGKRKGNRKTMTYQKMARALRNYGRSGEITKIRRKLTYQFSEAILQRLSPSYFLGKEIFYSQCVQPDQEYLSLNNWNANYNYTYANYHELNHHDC
To be noted: protein: recombinant; tags: N-terminal GST; dsDNA, one strand shown. An outline of the steps: as §1

In test [7] the target is CRX (Homo sapiens, UniProt O43186 1-299). To be noted: protein: recombinant; tags: N-terminal GST; dsDNA, one strand shown. An outline of the steps: as §1
For test [8], the target named is T5, ERG (Homo sapiens, UniProt P11308 1-479).
T5 sequence: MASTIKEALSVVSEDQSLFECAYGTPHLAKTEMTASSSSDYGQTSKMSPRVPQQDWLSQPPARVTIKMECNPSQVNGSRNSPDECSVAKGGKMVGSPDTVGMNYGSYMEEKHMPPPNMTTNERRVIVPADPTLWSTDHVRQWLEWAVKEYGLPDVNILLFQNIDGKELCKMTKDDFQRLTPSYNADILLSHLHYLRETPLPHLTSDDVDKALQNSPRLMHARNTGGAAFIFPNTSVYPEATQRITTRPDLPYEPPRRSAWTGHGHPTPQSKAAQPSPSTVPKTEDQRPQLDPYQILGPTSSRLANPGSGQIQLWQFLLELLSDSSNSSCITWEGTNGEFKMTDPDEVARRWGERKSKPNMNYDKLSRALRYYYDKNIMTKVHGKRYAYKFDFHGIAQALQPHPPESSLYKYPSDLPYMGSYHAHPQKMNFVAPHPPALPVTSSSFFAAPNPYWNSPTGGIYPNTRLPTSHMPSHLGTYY
The note with it: protein: recombinant; tags: N-terminal GST; dsDNA, one strand shown. The gist of the method:
as §1

Test [9] addresses T6, FEV (Homo sapiens, UniProt Q99581 1-238).
T6 sequence: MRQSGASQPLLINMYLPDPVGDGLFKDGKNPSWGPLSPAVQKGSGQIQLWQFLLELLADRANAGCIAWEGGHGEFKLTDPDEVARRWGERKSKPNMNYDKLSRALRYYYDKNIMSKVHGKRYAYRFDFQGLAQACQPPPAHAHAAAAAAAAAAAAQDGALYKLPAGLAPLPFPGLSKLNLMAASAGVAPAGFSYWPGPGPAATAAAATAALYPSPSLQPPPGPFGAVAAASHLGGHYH
The note with it: protein: recombinant; tags: N-terminal GST; dsDNA, one strand shown. An outline of the steps: as §1

Test [10] concerns the target T7, ELF3 (Homo sapiens, UniProt P78545 1-371).
T7 sequence: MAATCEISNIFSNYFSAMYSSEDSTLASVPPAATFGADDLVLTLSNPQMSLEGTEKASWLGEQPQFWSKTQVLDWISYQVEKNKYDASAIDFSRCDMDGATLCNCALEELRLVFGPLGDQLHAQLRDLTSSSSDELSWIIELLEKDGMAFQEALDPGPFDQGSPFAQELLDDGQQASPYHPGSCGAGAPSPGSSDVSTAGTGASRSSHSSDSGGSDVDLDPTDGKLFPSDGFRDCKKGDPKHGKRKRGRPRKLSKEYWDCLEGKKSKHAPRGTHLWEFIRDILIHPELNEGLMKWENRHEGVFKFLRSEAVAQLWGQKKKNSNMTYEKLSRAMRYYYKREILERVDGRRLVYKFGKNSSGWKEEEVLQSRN
The note with it: protein: recombinant; tags: N-terminal GST; dsDNA, one strand shown. The gist of the method: as §1

In test [11] the target is T8, SPDEF (Homo sapiens, UniProt O95238 1-335).
T8 sequence: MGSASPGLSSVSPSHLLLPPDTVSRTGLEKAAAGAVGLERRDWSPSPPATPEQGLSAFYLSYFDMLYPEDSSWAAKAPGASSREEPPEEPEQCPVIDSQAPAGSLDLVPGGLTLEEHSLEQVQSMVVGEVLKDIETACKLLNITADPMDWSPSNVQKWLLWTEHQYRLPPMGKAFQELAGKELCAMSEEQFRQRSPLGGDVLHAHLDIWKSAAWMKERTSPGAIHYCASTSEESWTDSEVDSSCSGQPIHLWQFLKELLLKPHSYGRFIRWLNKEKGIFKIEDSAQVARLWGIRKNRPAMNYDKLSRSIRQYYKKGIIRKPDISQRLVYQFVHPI
To be noted: protein: recombinant; tags: N-terminal GST; dsDNA, one strand shown. The gist of the method:
as §1

The target in test [12] is T9, ELF5 (Homo sapiens, UniProt Q9UKW6-2 1-255).
T9 sequence: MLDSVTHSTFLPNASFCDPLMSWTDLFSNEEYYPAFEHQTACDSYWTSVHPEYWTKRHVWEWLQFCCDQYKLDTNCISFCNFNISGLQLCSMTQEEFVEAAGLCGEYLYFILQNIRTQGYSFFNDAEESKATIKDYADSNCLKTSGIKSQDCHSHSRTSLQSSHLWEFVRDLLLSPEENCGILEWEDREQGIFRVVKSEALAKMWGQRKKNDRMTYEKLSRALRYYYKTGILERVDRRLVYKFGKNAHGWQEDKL
The note with it: protein: recombinant; tags: N-terminal GST; dsDNA, one strand shown. An outline of the steps:
as §1

Test [13] concerns the target T10, ETV3 (Homo sapiens, UniProt P41162-2 1-143).
T10 sequence: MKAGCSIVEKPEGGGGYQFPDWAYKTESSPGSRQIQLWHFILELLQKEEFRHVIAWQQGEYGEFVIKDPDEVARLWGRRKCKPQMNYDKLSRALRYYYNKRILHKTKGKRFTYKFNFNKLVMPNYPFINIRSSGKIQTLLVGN
To be noted: protein: recombinant; tags: N-terminal GST; dsDNA, one strand shown. The gist of the method: as §1

Chain of HSF1 (Q00613 whole entry, the tested form may be a part): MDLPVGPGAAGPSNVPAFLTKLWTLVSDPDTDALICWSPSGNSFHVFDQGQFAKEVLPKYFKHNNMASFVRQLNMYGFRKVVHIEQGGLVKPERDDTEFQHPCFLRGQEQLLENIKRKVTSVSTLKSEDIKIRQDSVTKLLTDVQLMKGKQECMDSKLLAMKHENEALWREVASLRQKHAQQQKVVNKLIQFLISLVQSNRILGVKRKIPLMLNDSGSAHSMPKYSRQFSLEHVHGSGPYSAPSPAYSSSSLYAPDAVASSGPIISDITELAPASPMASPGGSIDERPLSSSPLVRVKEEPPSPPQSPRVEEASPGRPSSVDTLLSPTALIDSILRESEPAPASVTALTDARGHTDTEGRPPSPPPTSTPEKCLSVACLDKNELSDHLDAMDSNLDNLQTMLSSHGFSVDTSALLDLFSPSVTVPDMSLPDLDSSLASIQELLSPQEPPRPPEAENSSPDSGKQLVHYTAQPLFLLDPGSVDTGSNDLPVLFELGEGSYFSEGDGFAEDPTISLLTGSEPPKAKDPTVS
Chain of CRX (O43186 whole entry): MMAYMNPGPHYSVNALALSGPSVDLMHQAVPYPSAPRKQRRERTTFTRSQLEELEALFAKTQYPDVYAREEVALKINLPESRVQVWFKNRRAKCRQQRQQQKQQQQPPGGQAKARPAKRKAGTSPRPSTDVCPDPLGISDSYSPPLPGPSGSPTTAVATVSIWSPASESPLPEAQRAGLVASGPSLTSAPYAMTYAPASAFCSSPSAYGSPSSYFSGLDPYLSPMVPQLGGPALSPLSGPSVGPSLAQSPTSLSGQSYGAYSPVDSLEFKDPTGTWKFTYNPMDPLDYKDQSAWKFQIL
Chain of ELF4 (Q99607 whole entry): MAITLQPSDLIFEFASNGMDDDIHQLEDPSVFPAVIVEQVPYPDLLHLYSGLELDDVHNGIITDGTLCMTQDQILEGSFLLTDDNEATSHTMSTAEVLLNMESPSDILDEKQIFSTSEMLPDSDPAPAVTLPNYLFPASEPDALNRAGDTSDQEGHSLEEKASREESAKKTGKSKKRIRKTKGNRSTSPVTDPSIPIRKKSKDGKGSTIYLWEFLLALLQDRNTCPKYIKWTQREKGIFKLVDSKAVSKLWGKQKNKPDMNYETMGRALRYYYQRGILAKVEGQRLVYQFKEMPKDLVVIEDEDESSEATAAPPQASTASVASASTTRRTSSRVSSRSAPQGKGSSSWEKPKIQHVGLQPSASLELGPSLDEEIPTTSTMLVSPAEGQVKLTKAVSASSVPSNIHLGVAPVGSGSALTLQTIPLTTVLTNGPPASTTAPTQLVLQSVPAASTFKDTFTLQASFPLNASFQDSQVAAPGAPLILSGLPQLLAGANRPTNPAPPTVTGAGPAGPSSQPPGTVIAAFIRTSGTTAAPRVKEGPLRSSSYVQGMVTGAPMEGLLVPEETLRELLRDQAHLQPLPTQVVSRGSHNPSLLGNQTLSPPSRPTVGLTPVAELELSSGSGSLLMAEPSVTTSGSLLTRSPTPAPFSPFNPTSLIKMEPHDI

As for ATCGCG, the binding signal in [1] was 1.09 fold enrichment (6-mer frequency, TF over GST control); in [2], 1 fold enrichment (6-mer frequency, TF over GST control); in test [3] it was 1 fold enrichment (6-mer frequency, TF over GST control); in [4], 1.05 fold enrichment (6-mer frequency, TF over GST control).
On to CGAAGT, for which the binding signal in [1] was 1.08 fold enrichment (6-mer frequency, TF over GST control); in [3] it was 1 fold enrichment (6-mer frequency, TF over GST control); in test [5] it was 1.03 fold enrichment (6-mer frequency, TF over GST control); in [4] it was 1.06 fold enrichment (6-mer frequency, TF over GST control).
Take AGAACT: the binding signal was 1.63 fold enrichment (6-mer frequency, TF over GST control) in test [1]; 1.03 fold enrichment (6-mer frequency, TF over GST control) in test [6]; 1.02 fold enrichment (6-mer frequency, TF over GST control) in [7].
On to CGGATT, for which the binding signal in test [8] was 1 fold enrichment (6-mer frequency, TF over GST control); in [9], 1.44 fold enrichment (6-mer frequency, TF over GST control); in [1] it was 1.56 fold enrichment (6-mer frequency, TF over GST control); in test [10], 1.01 fold enrichment (6-mer frequency, TF over GST control); in [7], 2.48 fold enrichment (6-mer frequency, TF over GST control); in test [11] it was 1.42 fold enrichment (6-mer frequency, TF over GST control). Besides, the binding signal is 1.01 fold enrichment (6-mer frequency, TF over GST control) in test [12] and 1.04 fold enrichment (6-mer frequency, TF over GST control) in test [13].
Regarding GGATCA, the binding signal was 1.1 fold enrichment (6-mer frequency, TF over GST control) in test [1] and 1.53 fold enrichment (6-mer frequency, TF over GST control) in test [7].
